The source of these data is PubChem BioAssay (NCI).

Assay in all cases: NCI-60 one-dose screen, 48 h (100 = growth as untreated, 0 = no growth, -100 = all killed)
What all share (details): 10 µM

In assay [1] the test system is SK-MEL-2 melanoma.
Assay [2] relates to SN12C renal.
In assay [3] the test system is UO-31 renal.
In assay [4] the test system is TK-10 renal.
For assay [5], the system named is ACHN renal.
Assay [6] relates to CAKI-1 renal.
The test system of assay [7] is A498 renal.
Assay [8] concerns CCRF-CEM leukemia.
The subject of assay [9] is MOLT-4 leukemia.

About 83,000 compounds went through this panel and 20% of them were active in at least one assay; those are over-represented in the sample as a whole.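 48-hour exposure, single concentration, 96-well plates; percent growth endpoint where 0 means no net growth. Active: below 10.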 A number with no mark means an inactive call. Calls of active or inactive are those of the source.

With `CC(C)C[C@H](NC(=O)Cn1ccc2ccccc2c1=O)B(O)O`, the growth in assay [1] is 63.5%; in assay [2], 75.8%; in assay [3] it was 50.6%; in [4], 11.7%; in assay [5], 29.1%; in [6], 40.6%. Also, the figures for the growth in assay [7], in [8] and in assay [9] were 30.1%, 15.2% and 9.94% (active), respectively.

As for `CC(=O)c1c(O)cc2c3c1OC(C)(C)C1CCC(C)(CC31)O2` (stereo not given), the growth in assay [1] was 99.2%; in assay [2], 99.6%; in assay [3], 77.8%; in [4], 110%; in assay [6] it was 89.5%; in assay [7] it was 76%. In addition, the growth in assay [8] is 106%; in [9], 78.9%.

As to `CC(C)c1ncc(CO)n1Cc1c(Cl)cccc1Cl`, the growth in assay [1] was 101%; in assay [2], 113%; in assay [3] it was 90.1%; in assay [4] it was 95%; in [5] it was 99.9%; in [6], 100%. The growth in assay [7] is 77.8%; in assay [8], 103%; in assay [9], 101%.

As to `CC(C)CCN(CCCNc1c2c(nc3cc(Cl)ccc13)CCCC2)CCC(C)C`, the growth was 103% in assay [1]; 71.6% in assay [2]; 27.2% in [3]; 78.1% in assay [4]; 92.4% in assay [5]; 56.5% in assay [6]. Besides, the figures for the growth in assay [7], in assay [8] and in assay [9] were 59%, 61.6% and 47%, respectively.

For `FC(F)(F)c1ccc(-c2ncc(-c3ccc(C(F)(F)F)cc3)c(NCc3cc(C(F)(F)F)cc(C(F)(F)F)c3)n2)cc1`, the growth in assay [1] was 69.9%; in assay [2] it was 34.2%; in [3], 37.1%; in assay [4], 86.9%; in assay [5] it was 27.4%; in assay [6], 37.5%. Further, the growth in [7] is 54.1%; in assay [9], 59.3%.

As for `CCc1ccc(-c2nnc(COc3ccc(-c4nc5ccc(C)cc5[nH]4)cc3OC)o2)cc1`, the growth in assay [1] was 104%; in assay [2], 10.7%; in assay [3] it was 38.2%; in [4], 55.1%; in assay [5], -8.12% (active); in [6], 30.3%. Further, the growth in assay [7] is 84.1%; in assay [8], 6.98% (active); in assay [9], 38.6%.

In the case of `COc1cc(-c2nc3ccccc3[nH]2)ccc1OCC(=O)N=Nc1c(O)[nH]c2ccccc12`, the growth was 103% in assay [1]; 83.2% in assay [2]; 89.3% in assay [3]; 136% in assay [4]; 101% in [5]; 94.2% in assay [6]. The growth in assay [7] is 95.2%; in assay [9] it was 65.9%.

With `CCCCCCOc1ccc(/C=C/C(=O)c2ccc(B(O)O)cc2)cc1`, the growth in [1] is 78%; in assay [2], 71.4%; in [3] it was 51.6%; in [4] it was 85.2%; in assay [6] it was 61.5%; in assay [7], 70.4%. The growth was 59.1% in [8] and 58.3% in [9].

`CC[C@@]1(C(N)=O)CC2C=CC1C2` (stereo not given in full): the growth in assay [1] is 105%; in assay [2] it was 102%; in assay [3], 95.5%; in assay [4], 108%; in assay [5] it was 113%; in [6], 103%. Also, the results for the growth in assay [7], in assay [8] and in assay [9] were 123%, 87.9% and 88.3%, respectively.

As to `CCCCCCCCCCCC(=O)NCCCN(C)C`, the growth in assay [1] is 92.2%; in assay [2], 86.6%; in assay [3], 85%; in assay [4] it was 96%; in assay [5], 99.9%; in assay [6], 83.4%. In addition, the growth in assay [7] was 72.2%; in [8] it was 65%; in [9] it was 88.9%.

Take `COc1ccc(C2C=C(c3ccc(Cl)c(Cl)c3)N=C3SC(C)=CN32)cc1OC` (stereo not given): the growth is 79.2% in assay [1]; 70.6% in [2]; 60.7% in assay [3]; 74.1% in assay [4]; 68.3% in assay [5]; 61.7% in assay [6]. Further, the growth in assay [7] was 105%; in assay [9] it was 48.8%.

As for `Fc1ccc(Nc2ccnc(N3CCN(c4ccnc5cc(Cl)ccc45)CC3)n2)cc1`, the growth in assay [1] was 60.3%; in assay [2], 49%; in assay [3], 7.09% (active); in assay [4] it was 30.5%; in [5] it was 38.7%; in assay [6] it was 41.9%. Also, the figures for the growth in assay [7], in assay [8] and in assay [9] were 22.7%, 40.1% and 13%, respectively.

For `N/C(=N\O)c1cn(C2OC(CO)C(O)C2O)c2ncnc(N)c12` (stereo not given), the growth in assay [1] was -41.5% (active); in assay [2], 3.58% (active); in [3], 10% (active); in assay [4], -0.402% (active); in [5], 11.6%; in assay [6], 3.33% (active). Moreover, the growth was -56.3% (active) in [7] and -27.7% (active) in assay [9].

For the molecule `COc1ccc(-c2nc(SCC(=O)c3ccc(Br)cc3)[nH]c(=O)c2C#N)cc1`, the growth in assay [1] is 103%; in assay [2], 112%; in assay [3] it was 86.3%; in [4] it was 99.6%; in [5], 122%; in [6], 99.9%. The growth was 78.5% in [7] and 96.8% in [9].

As to `Nc1ccc(Sc2ccc3c4c2cccc4c(=O)n2c4ccccc4nc32)cc1`, the growth in assay [1] was 84.1%; in assay [2], 19.2%; in assay [3] it was 9.28% (active); in assay [4], 78.6%; in [5], 22.1%; in [6], 5.9% (active). Also, the growth was 58.8% in assay [7] and -6.87% (active) in assay [9].

Take `COc1ccc(C(=O)/C=C/c2cc(-c3ccc(OC)c(OC)c3)n[nH]2)cc1OC`: the growth in assay [1] is 42.7%; in [2], -31.7% (active); in [3], -95% (active); in assay [4], -20.7% (active); in assay [5] it was -70.9% (active); in [6] it was -24.4% (active). For the same molecule, the growth in [7] is -40.7% (active); in assay [9], 1.44% (active).
